Assay outcomes deposited in PubChem by National Center for Advancing Translational Sciences (NCATS).
This is a sample that favours compounds with a hit; in the whole collection about 11% have one here.
Tau fibril ThT – qHTS for Inhibitors of Tau Fibril Formation, Thioflavin T Binding; Microtubule-associated protein tau (Homo sapiens), P10636; recombinant tau K18 P301L, heparin-induced fibrillization, ThT fluorescence; Potency, µM (top dose mostly 57.4 µM), most hits filed as inhibitors; actives 2.1% (n = 270,000); AID 1460, 2008; note: nearly all actives have a fitted effect of over 55% in size
Target sequence (P10636 561-689 P618L limits assumed): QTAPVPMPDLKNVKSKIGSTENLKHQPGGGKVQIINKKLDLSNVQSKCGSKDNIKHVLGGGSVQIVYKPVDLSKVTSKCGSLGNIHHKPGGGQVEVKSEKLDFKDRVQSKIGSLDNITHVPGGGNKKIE
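Tau K18 P301L fragment (15 uM unlabeled plus 0.24 uM Alexa 594-labeled) in 100 mM sodium acetate pH 7 with compound, fibrillization induced by 20 uM heparin for 6 hr at 37 C. Thioflavin T (30 uM) added, fluorescence read after 1 hr (ex 450, em 510 nm).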
G9a block – qHTS Assay for Inhibitors of Histone Lysine Methyltransferase G9a; actives 8.8% (n = 350,000); Histone-lysine N-methyltransferase EHMT2 (Homo sapiens), Q96KQ7; Potency, µM (top dose mostly 102 µM), usual class: inhibitors; AID 504332, 2011; G9a H3K9 monomethylation, AlphaScreen, 2 h; note: nearly all actives have a fitted effect of over 75% in size
Target sequence (Q96KQ7 913-1193 limits assumed): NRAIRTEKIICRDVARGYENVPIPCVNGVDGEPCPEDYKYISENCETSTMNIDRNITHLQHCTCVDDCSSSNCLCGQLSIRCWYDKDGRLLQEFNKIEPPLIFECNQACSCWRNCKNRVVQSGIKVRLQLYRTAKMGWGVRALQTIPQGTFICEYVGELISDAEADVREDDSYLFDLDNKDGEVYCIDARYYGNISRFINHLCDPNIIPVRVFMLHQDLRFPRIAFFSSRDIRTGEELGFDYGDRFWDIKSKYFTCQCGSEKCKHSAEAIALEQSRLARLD
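Compounds were preincubated with 20 nM G9a for 15 min, after which biotinylated H3K9 peptide (500 nM) and SAM (20 uM) started a 2 h room-temperature reaction. Monomethylated product was quantified by antibody-based AlphaScreen chemiluminescence.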
Tau fibril FP – qHTS for Inhibitors of Tau Fibril Formation, Fluorescence Polarization; Microtubule-associated protein tau (Homo sapiens), P10636; K18 P301L tau heparin fibrillization, Alexa594 FP, 6 h; Potency, µM (titrated, usually from 57.7 µM), most hits filed as inhibitors; actives 0.39% (n = 280,000); note: nearly all actives have a fitted effect of over 55% in size
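Steps: dispense K18 P301L tau (15 uM plus 0.24 uM Alexa 594 tracer, final) in pH 7 sodium acetate; add compound; add heparin (20 uM final); incubate 6 hr, 37 C; add ThT (30 uM final); after 1 hr ambient, read FP.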
Tau fluor cs – Counterscreen qHTS for Inhibitors of Tau Fibril Formation, Fluorescence Polarization; tau K18 P301L (four-repeat tau fragment) Alexa594 fluorescence, heparin fibrillization; Potency, µM (doses to about 57.7 µM); actives 0.93% (n = 280,000); note: nearly all actives have a fitted effect of over 55% in size
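Human K18 P301L tau (15 uM unlabeled plus 0.24 uM Alexa 594-labeled, final) in 100 mM sodium acetate pH 7 was mixed with compound and 20 uM heparin and incubated 6 hr at 37 C.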
Sfp PPTase inh – qHTS Assay for Inhibitors of Bacillus subtilis Sfp phosphopantetheinyl transferase (PPTase); 4'-phosphopantetheinyl transferase ffp (Bacillus subtilis), Q9F4F7; Biochemical Sfp PPTase activity, qHTS; Potency, µM, actives largely listed as inhibitors; actives 3.5% (n = 310,000); AID 1490, 2009;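 note: the enzyme is Sfp with the accession as filed and its product quenches rhodamine fluorescence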
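With Hepes-Na pH 7.6 buffer containing 10 mM MgCl2, Sfp (15 nM) modified BHQ-2-YbbR (12.5 uM) using rhodamine-CoA (5 uM). Two reads 30 minutes apart at 525/598 nm yielded each well's rate.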
FBPA coupling cs – qHTS Assay for Inhibitors of Fructose-1,6-bisphosphate Aldolase from Giardia Lamblia: Coupling assay counterscreen; actives 0.67% (n = 290,000); coupling enzyme system counterscreen, AmpLite Red fluorescence; AID 2472, 2010; activity change, negative = inhibition, % at 58.2 µM, hits read low; in the data active = activity change below about -30%
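Coupling enzymes only (glyceraldehyde-3-phosphate) + compound, at 57.5 uM final, 10 min RT; add substrate/coupling/AmpLite Red mix, 20 min RT; fluorescence ex 525/em 598 nm. Actives flag coupling-system interference.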
A number is an active result; . = inactive; ? = inconclusive; / = not tested or not shown; [ ] = dose if it differs, or a comment. Unless noted, calls come from the whole dose curve; as a rule, active = well fitted curve in the direction sought with a large enough effect; inconclusive = small, poorly fitted or top-dose-only effect, or another doubt; inactive = no such curve, though single readings can be large; an effect the other way counts as inactive or inconclusive.

SMILES	Tau fibril ThT	G9a block	Tau fibril FP	Tau fluor cs	Sfp PPTase inh	FBPA coupling cs
COc1ccc(NC(=O)C2C3C=CC4(O3)C2C(=O)N(CCCN2CCCC(C)C2)C4C(=O)NC2CCCCC2)cc1 (stereo unspecified)	/	?	/	/	.	.
COc1ccc(C2=NN(C(=O)CSc3nnc(C)n3C)C(c3ccco3)C2)cc1 (stereo unspecified)	.	50.1µM	.	.	.	.
CCOc1ccc(NC(=O)COC(=O)Cc2ccc(S(=O)(=O)N3CCOCC3)s2)cc1	.	40µM	.	.	.	.
O=C(NCc1ccco1)C1CCN(C(=O)N2CCOc3ccccc32)CC1	?	.	.	5µM[quencher]	/	/
Cc1ccc(S(=O)(=O)c2nnn3c2nc(N2CCCC(C)C2)c2cc(Cl)ccc23)cc1C (stereo unspecified)	.	.	.	.	/	/
CC(=O)N1CCC2(CC1)NC(=O)N(c1ccccc1)N2	.	?	.	.	.	.
O=[N+]([O-])c1cccc(N=Cc2sc3ccccc3c2O)c1	?	/	.	.	.	.
COc1ccc(NC(=O)CSc2nnc(NC(=O)Nc3ccc(OC)cc3)s2)cc1	.	?	.	.	/	/
CCc1ccc(CN(C(=O)c2cc(=O)c3ccc(C)cc3o2)C2CCS(=O)(=O)C2)cc1 (stereo unspecified)	.	.	.	.	/	/
Cc1ccc(Cl)cc1NC(=O)Cn1c(=O)n(CCC(=O)N2CCc3ccccc3C2)c(=O)c2ccccc21	.	.	?	.	/	/
COc1ccc(OC)c(CN2CCN(c3ccccc3OC)CC2)c1	.	?	.	.	.	.
CCOC(=O)c1ccc(NC(=O)Cc2noc3ccc(C)cc23)cc1	.	13µM	.	.	/	/
COc1ccc(C(=O)NNC2=NCCCCC2)cc1	.	32µM	.	.	.	.
CCOC(=O)C1CCN(CC(=O)Nc2ccc(OC)c(Cl)c2)CC1	.	10µM	.	.	.	.
Cn1c[n+](C)cc1/C=N/O	.	39.8µM	.	.	.	.
CN1CCN(C(c2ccccn2)c2cc(Cl)c3cccnc3c2O)CC1 (stereo unspecified)	?	?	.	.	31.6µM	.
C#CCSC1=C(C#N)C(c2cccs2)C(C(=O)OCC)=C(C)N1 (stereo unspecified)	?	.[12.7 µM]	.	.	28.2µM	.
CC1=CS(=O)(=O)CC1Sc1nc2ccccc2[nH]1 (stereo unspecified)	.	79.4µM	.	.	.	.
O=C(Nc1cccc(F)c1)c1ccc(Br)o1	?	28µM	.	.	.	.
CCNc1nc(OC)nc(N(OC)S(=O)(=O)c2ccc(C)cc2)n1	/	.	/	/	.	.
CC1(C)CC(=O)C(N=Nc2ccc3ncsc3c2)=C(O)C1	?	?	.	.	.	.
COCCCNC(=O)c1ccc(-n2c(-c3ccccc3)cc3c2CCCCC3)cc1	.	?	17.8µM	?	/	/
Oc1ccc(Nc2nc(N3CCCC3)c3ccccc3n2)cc1	.	40µM	.	?	.	.
CC1CN(C(=O)N2CCCCC2)CCN1C(=O)N1CCCCC1 (stereo unspecified)	.	.	.	.	.	.
COc1cc(/C=C2/C(=O)NN(c3ccc(Cl)cc3)C2=O)ccc1OC(=O)c1ccco1	14µM	?	.	?	?	.
